# Data taken from PubChem BioAssay AID624405 (Broad Institute, 2012).
# The campaign covered roughly 1,900 compounds. About 250 (13%) were called active. About 4% were inconclusive and are not listed.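 The calls were made as follows: active = fitted curve reaches 40% rescue activity at or below the top valid dose, in every test run; inconclusive = test runs disagree, some active and some inactive; inactive = every run misses the threshold or moves the wrong way.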 These entries were drawn from the full list. A call without a number means that no potency is given here. Potency and affinity values are given separately.
# Test: rescue of simvastatin-induced ATP loss – cell-based, C2C12 myotubes, ATP luminescence, cherry pick, dose response (AID 624405);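 also: myotubes are challenged with simvastatin at 10 µM to lower ATP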
# Details: 48 h, scaled: DMSO wells 0, geranylgeraniol wells 100; series mostly up to 19.5 µM
row,SMILES,outcome
1,O=S(=O)(c1cccc2nsnc12)N1CCOCC1,inactive
2,COc1ccc(NC(=O)Nc2ccc3c(c2)C(=O)N([C@H](C)CO)C[C@@H](C)[C@@H](CN(C)Cc2ccc(C(F)(F)F)cc2)OCCCC[C@@H](C)O3)cc1,inactive
3,CCC(C)(NC(=O)CNC(C)=O)C(=O)NC1CCCCC1 (stereo not drawn),inactive
4,COc1ccc(C#Cc2cnc3c(c2)C(=O)N([C@@H](C)CO)C[C@@H](C)[C@H](CN(C)C(=O)Nc2cccc(OC)c2)O3)cc1,inactive
5,CCOC(=O)c1ccc2c(c1)nc(COc1ccc(OC)cc1)n2CC,inactive
6,CCOCCn1c(COc2ccccc2)nc2ccccc21,inactive
7,O=C(CCCCCn1c(=O)[nH]c2ccsc2c1=O)NCc1ccc(F)cc1,inactive
8,CCc1ccc(NC(=O)c2cc(-c3cccs3)on2)cc1,inactive
9,CCOC(=O)/C=C(\C)Nc1cc(C)nn1-c1ccccc1,inactive
10,C[C@@H]1CN([C@H](C)CO)C(=O)c2cc(NC(=O)Cc3cn(C)c4ccccc34)ccc2O[C@H]1CN(C)S(=O)(=O)c1cccs1,inactive
11,O=C(NCc1ccco1)C(c1ccc(F)cc1)N(Cc1cccnc1)C(=O)Cn1nnc2ccccc21 (stereo not drawn),inactive
12,C[C@@H]1CN([C@H](C)CO)C(=O)Cc2cc(NC(=O)CCCCCC(=O)Nc3ccccc3N)ccc2O[C@@H]1CN(C)Cc1ccc(C(F)(F)F)cc1,inactive
13,C[C@@H]1CN([C@H](C)CO)C(=O)Cc2cc(NC(=O)CCCCCC(=O)Nc3ccccc3N)ccc2O[C@H]1CN(C)Cc1ccc(C(F)(F)F)cc1,inactive
14,C[C@@H]1CN([C@@H](C)CO)C(=O)Cc2cc(NC(=O)CCCCCC(=O)Nc3ccccc3N)ccc2O[C@H]1CN(C)Cc1ccc(C(F)(F)F)cc1,inactive
15,C[C@@H]1CN([C@@H](C)CO)C(=O)Cc2cc(NC(=O)CCCCCC(=O)Nc3ccccc3N)ccc2O[C@@H]1CN(C)Cc1ccc(C(F)(F)F)cc1,inactive
16,Cc1cc(C)c2c(CN3CCN(Cc4ccc5c(c4)OCO5)CC3)cc(=O)oc2c1,inactive
17,C[C@H](CO)N1C[C@H](C)[C@@H](CN(C)Cc2ccc(C(F)(F)F)cc2)Oc2ccc(NS(=O)(=O)c3ccc(Cl)cc3)cc2CC1=O,inactive
18,C[C@@H]1CCCCO[C@@H](CN(C)Cc2ccc(C(F)(F)F)cc2)[C@H](C)CN([C@@H](C)CO)C(=O)c2cc(NS(=O)(=O)c3cccs3)ccc2O1,inactive
19,Cc1ccc(-c2cnc3c(c2)C(=O)N([C@H](C)CO)C[C@H](C)[C@@H](CN(C)C(=O)Cc2ccccc2)O3)cc1,inactive
20,CCC(C)(C)NC(=O)CN(C(=O)CNS(=O)(=O)c1ccccc1)c1ccccc1,inactive
21,COc1ccc(CN2[C@@H](CO)[C@@H]3c4ccccc4N(C(=O)c4ccccc4)C[C@@H]32)cc1,inactive
22,Fc1ccc(C(c2nnnn2C2CCCC2)N2CCN(Cc3ccccc3)CC2)cc1 (stereo not drawn),inactive
23,CC(C)CC(c1nnnn1C1CCCC1)N1CCN(c2ccccc2F)CC1 (stereo not drawn),inactive
24,Cc1ccc(NS(=O)(=O)c2ccc(C)c(C(=O)N3CCN(C)CC3)c2)cc1,inactive
25,Cc1ccc(-n2c(=O)cc(N3CCN(C(=O)c4ccco4)CC3)[nH]c2=O)cc1,inactive

row,SMILES,outcome
1,COc1ccc(Oc2coc3c(CN(C)C)c(O)ccc3c2=O)cc1,inactive
2,O=C(Nc1ccc(N2CCN(C(=O)c3ccccc3)CC2)c(Cl)c1)c1ccco1,inactive
3,Cc1cc(N2CCN(c3nnnn3-c3ccccc3)CC2)n2ncnc2n1,inactive
4,C=CCSc1nnc(CSc2nc3sc4c(c3c(=O)[nH]2)CCCC4)n1-c1ccccc1,inactive
5,C[C@@H]1CN([C@@H](C)CO)C(=O)c2cc(C#CC3CCCCC3)cnc2O[C@H]1CN(C)C(=O)C1CCCCC1,inactive
6,COc1cc2c(cc1OC)C(c1cc(OC)c(OC)c(OC)c1)NCC2 (stereo not drawn),inactive
7,C[C@@H]1CCCCO[C@H](CN(C)C(=O)Nc2cccc3ccccc23)[C@@H](C)CN([C@H](C)CO)C(=O)c2cc(NS(=O)(=O)c3ccc(Cl)cc3)ccc2O1,inactive
8,CCN(CC)C(=O)c1sc(N)c(C#N)c1C,inactive
9,COc1ccc(CN(C)C[C@H]2OCCCC[C@H](C)Oc3ccc(NC(=O)NC(C)C)cc3C(=O)N([C@@H](C)CO)C[C@H]2C)cc1,inactive
10,CS(=O)(=O)N1CCN(c2cccc(Cl)n2)CC1,inactive
11,O=C(c1ccccc1CCc1ccccc1)N1CCOCC1,inactive
12,C[C@@H]1CCCCO[C@H](CN(C)S(=O)(=O)c2ccc(F)cc2)[C@H](C)CN([C@@H](C)CO)C(=O)c2cc(NC(=O)Cc3ccccc3)ccc2O1,inactive
13,Cc1ccccc1C(=O)NCc1nnc(SCC(=O)N2CCN(c3ccccc3)CC2)n1C,inactive
14,C[C@@H]1CN([C@H](C)CO)C(=O)c2cccc(NC(=O)c3ccc(-c4nccs4)cc3)c2O[C@@H]1CN(C)C(=O)Nc1cccc2ccccc12,inactive
15,C[C@H]1CN([C@@H](C)CO)C(=O)Cc2cc(NC(=O)Nc3ccc4c(c3)OCO4)ccc2O[C@@H]1CN(C)Cc1ccc(-c2ccccc2)cc1,inactive
16,C[C@H](CO)N1C[C@H](C)[C@@H](CN(C)Cc2ccc(-c3ccccc3)cc2)Oc2ccc(NC(=O)Nc3ccc4c(c3)OCO4)cc2CC1=O,inactive
17,C[C@@H]1CCCCO[C@@H](CN(C)S(=O)(=O)c2ccc(F)cc2)[C@H](C)CN([C@@H](C)CO)C(=O)c2cc(NC(=O)Nc3cccc4ccccc34)ccc2O1,inactive
18,C[C@@H]1CN([C@@H](C)CO)S(=O)(=O)c2ccc(/C=C/c3ccccc3)cc2O[C@@H]1CN(C)C(=O)NC1CCCC1,inactive
19,CCCn1c(SCC(=O)c2ccc(OC)c(OC)c2)nc2c1c(=O)n(C)c(=O)n2C,inactive
20,Cc1ccc(N(C(=O)Cn2nnc3ccccc32)C(C(=O)NCc2ccco2)c2ccc(C)o2)cc1 (stereo not drawn),inactive
21,C[C@@H]1CN([C@H](C)CO)C(=O)Cc2cc(NS(=O)(=O)c3ccc(F)cc3)ccc2O[C@@H]1CN(C)Cc1ccc(C(F)(F)F)cc1,inactive
22,C[C@@H]1CN([C@@H](C)CO)C(=O)Cc2cc(NS(=O)(=O)c3ccc(Cl)cc3)ccc2O[C@H]1CN(C)Cc1ccc(Cl)c(Cl)c1,inactive
23,C[C@@H]1CN([C@H](C)CO)C(=O)Cc2cc(NS(=O)(=O)c3ccc(F)cc3)ccc2O[C@@H]1CN(C)Cc1ccc(Cl)c(Cl)c1,inactive
24,C[C@H](CO)N1C[C@H](C)[C@@H](CN(C)Cc2ccc(Cl)c(Cl)c2)Oc2ccc(NS(=O)(=O)c3ccc(Cl)cc3)cc2CC1=O,inactive
25,C[C@@H]1CN([C@H](C)CO)C(=O)Cc2cc(NS(=O)(=O)c3ccc(F)cc3)ccc2O[C@H]1CN(C)Cc1ccc(Cl)c(Cl)c1,inactive

row,SMILES,outcome
1,C[C@@H]1CN([C@H](C)CO)C(=O)Cc2cc(NS(=O)(=O)c3ccc(F)cc3)ccc2O[C@H]1CN(C)Cc1ccc(C(F)(F)F)cc1,inactive
2,CCCCc1ccc(S(=O)(=O)NCCc2ccncc2)cc1,inactive
3,C[C@H](CO)N1C[C@H](C)[C@H](CN(C)S(=O)(=O)c2ccc(F)cc2)Oc2ncc(C#Cc3cccc(F)c3)cc2C1=O,inactive
4,CCOC(=O)C1(C)NC(c2ccc(N(C)C)cc2)C2C(=O)N(c3ccc(OC)cc3)C(=O)C21 (stereo not drawn),inactive
5,C[C@@H]1CN([C@@H](C)CO)C(=O)c2cc(NS(C)(=O)=O)ccc2O[C@@H](C)CCCCO[C@@H]1CN(C)S(=O)(=O)c1ccc(Cl)cc1,inactive
6,CCOc1nc(Nc2ccc(F)cc2)nc(N2CCN(c3ccc(OC)cc3)CC2)n1,inactive
7,C[C@H]1CN([C@@H](C)CO)C(=O)c2cc(NC(=O)Nc3ccc4c(c3)OCO4)ccc2O[C@@H]1CN(C)C(=O)Nc1ccc(C(F)(F)F)cc1,inactive
8,O=C(CN(Cc1ccccc1C(F)(F)F)C(=O)CNC(=O)c1ccco1)NC1CCCC1,inactive
9,Cc1cc(Cl)c(S(=O)(=O)N2CC(C)OC(C)C2)cc1OCC(N)=O (stereo not drawn),inactive
10,C[C@@H]1CN([C@@H](C)CO)C(=O)c2cc(NC(=O)CCC(F)(F)F)ccc2O[C@@H](C)CCCCO[C@@H]1CN(C)Cc1ccc(C(F)(F)F)cc1,inactive
11,Cc1ccc(C(=O)Nc2c(C(=O)N3CCOCC3)cnn2-c2ccccc2)cc1,inactive
12,Cc1cccc(NS(=O)(=O)c2ccc(-n3cccn3)cc2)c1C,inactive
13,COc1ccc(NC(=O)CC2C(=O)NCCN2C(=O)c2ccc(Cl)cc2)cc1 (stereo not drawn),inactive
14,C[C@H]1CN([C@@H](C)CO)C(=O)Cc2cc(NS(=O)(=O)c3cn(C)cn3)ccc2O[C@H]1CN(C)Cc1ccc(Cl)c(Cl)c1,inactive
15,C[C@H](CO)N1C[C@H](C)[C@H](CN(C)C(=O)Nc2cc(F)ccc2F)Oc2cc(C#CC3CC3)ccc2S1(=O)=O,inactive
16,C[C@H]1CN([C@@H](C)CO)S(=O)(=O)c2ccc(C#Cc3ccccc3)cc2O[C@@H]1CN(C)C(=O)Cc1ccccn1,inactive
17,COc1ccc(C#Cc2ccc3c(c2)O[C@H](CN(C)C(=O)Nc2cccc(OC)c2)[C@H](C)CN([C@@H](C)CO)S3(=O)=O)cc1,inactive
18,COc1ccc(C#Cc2ccc3c(c2)O[C@H](CN(C)C(=O)Nc2cccc(OC)c2)[C@H](C)CN([C@H](C)CO)S3(=O)=O)cc1,inactive
19,C[C@H]1CN([C@@H](C)CO)S(=O)(=O)c2ccc(Br)cc2O[C@@H]1CN(C)S(=O)(=O)c1ccc(F)cc1,inactive
20,C[C@H](CO)N1C[C@H](C)[C@@H](CN(C)S(=O)(=O)c2ccc(F)cc2)Oc2cc(Br)ccc2S1(=O)=O,inactive
21,O=c1oc2cc(OCc3ccc(F)cc3F)ccc2cc1-c1ccccn1,inactive
22,CC(=O)C[C@@H](O)CC(=O)[C@@H]1OC(=O)CCCCCCc2ccccc21,inactive
23,Cc1ccc(NS(=O)(=O)c2ccc(-c3ccc(=O)[nH]n3)o2)cc1Cl,inactive
